Sampled rows, rich in hits. Any-hit rate of the full collection: about 6.1%.
DRD3 agonist: agonists of human D3 dopamine receptor; AID 652048; max activation, %; D3R DiscoveRx beta-arrestin cells, luminescence, 90 min; 410,000 compounds, 0.58% hits; in the data active means max activation above about 30%
Target sequence (P35462 whole entry, looked up): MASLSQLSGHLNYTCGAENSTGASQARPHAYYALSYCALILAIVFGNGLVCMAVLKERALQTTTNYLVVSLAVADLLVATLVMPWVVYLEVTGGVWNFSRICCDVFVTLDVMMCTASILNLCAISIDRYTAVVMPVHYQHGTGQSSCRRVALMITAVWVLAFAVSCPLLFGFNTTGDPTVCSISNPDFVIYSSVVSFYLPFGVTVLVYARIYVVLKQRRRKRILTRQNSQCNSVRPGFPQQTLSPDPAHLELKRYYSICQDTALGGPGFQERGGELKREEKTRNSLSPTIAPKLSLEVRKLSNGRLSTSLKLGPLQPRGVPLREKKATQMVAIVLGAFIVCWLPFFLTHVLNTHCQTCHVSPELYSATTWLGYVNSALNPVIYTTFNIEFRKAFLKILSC
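Agonist mode: compounds and dopamine controls were applied to plated cells for 90 min at 37 degrees C after an overnight attachment at 1500 cells/well. Luminescent read-out followed 30 - 60 minutes at room temperature with DiscoveRx detection reagent.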
D3 antag: antagonists of human D3 dopamine receptor; max response, negative = inhibition, %; P35462; 360,000 compounds, 2.5% hits; D3R cells, DiscoveRx beta-arrestin luminescence, antagonist mode; active compounds read low; AID 652054; in the data active means max response below about -50%; inconclusive means no clear call, values can overlap the other calls
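Cells plated overnight at 1500 cells/well, then exposed to library compounds with dopamine controls for 90 minutes at 37 degrees C. DiscoveRx reagent added for 30–60 minutes at room temperature; luminescence read, quantitative HTS format.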
D1 antag: human D1 dopamine receptor antagonism; P21728; HEK293 TREx D1 cells, calcium flux, dopamine EC80; active compounds read low; 360,000 compounds, 3.2% hits; activity change, negative = inhibition, % at 10 µM; AID 504652; in the data active means activity change below about -30%
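Tetracycline-induced HEK293 Trex D1 cells, force-coupled to calcium, dye-loaded; compounds added and read 180 s, then EC80 dopamine added and calcium flux tracked kinetically another 180 s.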
D1 agonist: activates the human D1 dopamine receptor | 360,000 compounds, 1% hits | activation, % at 2 µM | HEK293 T-REx D1 cells, calcium flux, agonist mode | P21728; in the data active means activation above about 30%
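Agonism was scored from calcium flux recorded over 180 s (1 read/s) after pintool compound addition, following a 10-cycle baseline. Cells were inducible force-coupled HEK293 TREx D1, plated overnight at 30 C and loaded with no-wash calcium dye.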
D1 PAM: potentiators of human D1 dopamine receptor | P21728 | HEK293 TREx D1 cells, calcium flux, dopamine EC20 potentiation | potentiation, % at 10 µM | 360,000 compounds, 0.036% hits | AID 504651; in the data active means potentiation above about 30%
ERG-DNA inh: inhibitors of human ERG Ets domain-DNA interaction; P11308; fluorescence polarization, His-ERG Ets domain / labelled DNA; Potency, µM (top dose mostly 76.9 µM), usual class: inhibitors; 370,000 compounds, 0.028% hits; AID 624246; active means well fitted inhibition curve with a large enough effect in the polarisation, with a control signal flat; inconclusive means small, poorly fitted or top-dose-only effect, or effect the other way, or a change in a side signal; inactive means no such curve, though single readings can be large or run the other way; the % refers to the polarisation;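 further: polarization taken with two DNA probes labelled with fluorescein and Texas red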
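His-tagged ERG Ets domain (1 uM in the protein solution; 300mM KCl, 50mM Tris-HCl, 1mM EDTA, 1mM DTT, pH 7.5) received compound, then a probe mix of 5 nM fluorescein-DNA and 100nM Texas-615-DNA. Fluorescence polarization was read for both dyes.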
Large screens that a line does not name were inactive.

COc1ccc([N+](=O)[O-])cc1NCc1c(F)cccc1F	none (no result: D1 antag, D1 agonist, D1 PAM, ERG-DNA inh)
Cc1ccc(S(=O)(=O)NCC(=O)OCC(=O)c2ccc(S(=O)(=O)N3CCCCC3)cc2)cc1C	none (no result: D1 antag, D1 agonist, D1 PAM)
Cc1cc(C)nc(N/N=C/c2cn[nH]c2-c2ccccc2)n1	none
CC(C)(C)N(CC(=O)NC1CCCCC1)C(=O)CS(=O)CC(=O)Nc1ccc(F)cc1 (stereo unspecified)	none
O=C(CSc1nnc(-c2ccco2)c(-c2ccco2)n1)Nc1ccccc1	none
C=CCn1c(=O)c2ccc(C(=O)NCc3ccccc3)cc2n(Cc2ccccc2Cl)c1=O	none
Cc1cccc(C(=O)NC(=S)Nc2ccc(S(=O)(=O)N(C)c3ccccc3)cc2)c1	D3 antag -66
CC1CCCCN1S(=O)(=O)c1ccc(C(=O)N(CCCN(C)C)c2nc3ccc(Br)cc3s2)cc1 (stereo unspecified)	D1 antag -31.6
CCOC(=O)c1[nH]cnc1C(=O)N1CCN(C(=O)OC(C)(C)C)CC1	none (no result: D1 antag)
Cc1ccc(-n2nnnc2SCc2ccc(C(=O)O)cc2)cc1C	none
Clc1cccc(NCc2nnc(SCc3ccc(Cl)cc3Cl)o2)c1	D3 antag -63
COc1cc(OC)cc(C(=O)Oc2c(CN3CCOCC3)cc(Cl)c3cccnc23)c1	D3 antag -64
OC(c1ccccc1)c1nc(-c2cccc(F)c2)cs1 (stereo unspecified)	D3 antag -55 (no result: D1 antag, D1 agonist, D1 PAM, ERG-DNA inh)
C=CCc1c(C)nc2nc(SCC(=O)Nc3ccccc3CC)nn2c1C	none (no result: D3 antag)
CC1CC(=O)N(c2ccc(C(C)C)cc2)C(=O)C1	D1 antag -32
O=C(Nc1ncc(Cc2cccc(Cl)c2)s1)C1CCCO1 (stereo unspecified)	none
Fc1ccc(-n2cc(-c3ccccc3)c3c(NN4CCOCC4)ncnc32)cc1	D1 antag -33
CCN(CC)CC(O)Cn1c(C)c(-c2ccccc2)c2cc([N+](=O)[O-])ccc21 (stereo unspecified)	D3 antag inconclusive, D1 agonist 34
O=[N+]([O-])c1cc(CN2CCOCC2)c2cccnc2c1O	none
O=C(NCCc1ccccc1)C1CCN(C2CCN(Cc3ccco3)CC2)CC1	D1 antag -35
CCc1ccccc1NC(=O)CN1C(=O)COc2ccc(S(=O)(=O)N3CCCCCC3)cc21	D1 antag -46 (no result: D3 antag)
COc1ccc(OC)c(CN2CCN(CCc3ccccc3)C(CCO)C2)c1 (stereo unspecified)	D3 antag -56
CCCCn1c(N)c(N(CCC(C)C)C(=O)c2cccc(-n3cnnn3)c2)c(=O)[nH]c1=O	none
CCC(NC(=S)NC1CCCCC1)c1ccc(C)cc1 (stereo unspecified)	D1 antag -59.0 (no result: DRD3 agonist, D3 antag, ERG-DNA inh)
Cc1cccc(C(=O)NC(=S)Nc2ccc(Cc3ccncc3)cc2)c1	D3 antag -78
CCOC(=O)CC1C(=O)NCCN1c1nc2ccc(C)cn2c(=O)c1/C=C1\SC(=S)N(CC(C)C)C1=O (stereo unspecified)	D1 agonist 320
Cc1occc1C(=O)NNC(=S)Nc1cccc([N+](=O)[O-])c1	D3 antag -108.9
CN1CCN(C2=Cc3ccccc3Sc3cc(F)c(F)cc32)CC1	D3 antag -61.7, D1 antag -83.5, D1 agonist 56.3

Screens deposited in PubChem by National Center for Advancing Translational Sciences (NCATS).
